Holding throughout (assay): glycan array binding signal (z-score within array); higher = stronger binding
Holding throughout (settings): glycan notation: IUPAC condensed, linker removed

In test [1] the target is Man(a1-2)Man(a1-3)[Man(a1-6)]Man(a1-6)[Man(a1-2)Man(a1-3)]Man(b1-4)GlcNAc(b1-4)GlcNAc. In short, it runs like this:
(§1)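 Glycan array data were curated from 3228 arrays in the Consortium for Functional Glycomics database and kept only where the protein sequence was available. Glycan names were converted to IUPAC-condensed notation, and columns mapping to the same glycan were averaged. The binding signal is a within-array Z-score, averaged across arrays of the same protein sequence at different concentrations or buffers and across linkers. Negative Z-scores can be read as non-binding.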

Test [2] has as its target Man(a1-2)Man(a1-6)[Man(a1-3)]Man(a1-6)[Man(a1-2)Man(a1-2)Man(a1-3)]Man(b1-4)GlcNAc(b1-4)GlcNAc. In short, it runs like this:
as §1

Test [3] concerns the target Man(a1-3)[Man(a1-6)]Man(a1-6)[Man(a1-2)Man(a1-3)]Man(b1-4)GlcNAc(b1-4)GlcNAc. The method in brief: as §1
Test [4] has as its target Man(a1-3)[Man(a1-6)]Man(a1-6)[Man(a1-3)]Man. In short, it runs like this:
as §1

The target of test [5] is Man(a1-3)[Man(a1-6)]Man(a1-6)[Man(a1-3)]Man(b1-4)GlcNAc(b1-4)GlcNAc. In short, it runs like this: as §1
Test [6] deals with Neu5Ac(a2-3)Gal(b1-3)[Fuc(a1-4)]GlcNAc. The method in brief: as §1
Test [7] deals with Neu5Ac(a2-3)Gal(b1-4)[Fuc(a1-3)]GlcNAc(b1-3)Gal. In short, it runs like this:
as §1

Test [8] addresses Neu5Ac(a2-6)Gal(b1-4)GlcNAc(b1-2)Man(a1-3)[GlcNAc(b1-2)Man(a1-6)]Man(b1-4)GlcNAc(b1-4)GlcNAc. The method in brief: as §1
The target in test [9] is Neu5Ac(a2-6)Gal(b1-4)GlcNAc(b1-3)Gal(b1-4)GlcNAc(b1-6)[Gal(b1-3)]GalNAc. In short, it runs like this:
as §1

The target in test [10] is Neu5Ac(a2-6)Gal(b1-4)GlcNAc(b1-6)[Gal(b1-3)]GalNAc. In short, it runs like this: as §1
Another test deals with Neu5Gc(a2-6)GalNAc. The method in brief: as §1

The entries come from a sample that favours the strongest signals as a whole.

This note sets out measurements from the supplement of paper PMC8728848.

B1: PFL (Pseudomonas fluorescens) (protein)
chain: MSKYAVANQWGGSSAPWHPGGTWVLGARDNQNVVAIEIKSGDGGKSFTGTMTYAGEGPIGFKAQRTGQNQYNVENQWGGNDAPWHPGGKWVIGGRDNQNVIALSVTSSDGGKNLSGTNTYANEGPIGFRGQIE
Turning to B1, the “glycan array binding signal (z-score)” value in [1] was 9.19; in test [2], 11.7; in [3], 13.2; in test [4] it was 7.17; in test [5] it was 10.9; in [6] it was -0.12. The “glycan array binding signal (z-score)” value was -0.117 in test [7]; 0.313 in test [8]; -0.118 in [9]; -0.117 in test [10]; -0.114 with Neu5Gc(a2-6)GalNAc.
